Most compounds without a hit are left out; they make up all but 15% or so of the library.
ALOX12 inh = blocks human arachidonate 12S-lipoxygenase | P18054 | purified 12hLO, xylenol orange hydroperoxide absorbance | Potency, µM (series often up to 108 µM), for the others: top-dose activity change, negative = inhibition, most hits filed as inhibitors | 1.1% of 580,000 active | AID 1671190
Target sequence (P18054 whole entry, looked up): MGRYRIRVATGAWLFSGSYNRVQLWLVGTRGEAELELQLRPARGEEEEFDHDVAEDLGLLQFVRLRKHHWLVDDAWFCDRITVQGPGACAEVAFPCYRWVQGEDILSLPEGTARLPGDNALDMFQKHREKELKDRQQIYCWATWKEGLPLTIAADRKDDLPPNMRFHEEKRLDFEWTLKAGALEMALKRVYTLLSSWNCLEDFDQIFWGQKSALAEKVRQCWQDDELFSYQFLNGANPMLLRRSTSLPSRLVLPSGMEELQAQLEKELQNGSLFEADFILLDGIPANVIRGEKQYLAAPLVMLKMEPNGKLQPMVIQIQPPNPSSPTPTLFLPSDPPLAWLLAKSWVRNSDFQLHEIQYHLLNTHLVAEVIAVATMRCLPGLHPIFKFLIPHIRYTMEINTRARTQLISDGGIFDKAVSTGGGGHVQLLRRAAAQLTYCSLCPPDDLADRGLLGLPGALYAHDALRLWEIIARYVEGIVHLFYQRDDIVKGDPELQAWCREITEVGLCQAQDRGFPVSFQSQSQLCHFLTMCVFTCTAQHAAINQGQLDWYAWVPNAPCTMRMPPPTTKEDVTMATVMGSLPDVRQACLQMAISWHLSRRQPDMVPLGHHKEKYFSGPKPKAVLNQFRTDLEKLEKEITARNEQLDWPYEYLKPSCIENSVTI
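Hydroperoxide product was detected by ferrous iron/xylenol orange as the 573 to 405 nm absorbance ratio. Arachidonic acid at 40 uM (final) was turned over for 30 min at room temperature by 150 nM human 12hLO, pH 7.0 Hepes buffer, after 15 min compound preincubation.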
ELG1 DNA repair = ELG1-dependent DNA repair inhibition; Potency, µM (top dose mostly 46.1 µM), without a hit: at the top dose activity change, negative = inhibition, most hits filed as inhibitors; 2.3% of 330,000 active; HEK293T ELG1-luciferase reporter, luminescence, 16 h; DNA damage induced by 5-fluorouridine; also: nearly all actives have a fitted effect of over 55% in size
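Quantitative HTS, concentration-response format. 2,000 cells/well co-treated with 5-fluorouridine and compound, 16 hr in 5% CO2 at 37 °C; ONE-Glo luminescence read after 30 min.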
TDP1 cell CPT = DT40-hTDP1 cell growth loss with CPT; chicken DT40 Tdp1-/-;hTDP1 cells + 20 nM CPT, ATP luminescence, 48 h; Potency, µM (titrated, usually from 46.2 µM), inactives show top-dose activity change, negative = growth inhibition, actives largely listed as inhibitors; 12% of 420,000 active; AID 686979; also: nearly all actives have a fitted effect of over 55% in size
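Chicken DT40 Tdp1-/- cells stably complemented with human TDP1 were seeded at 400 cells/well in medium containing 20 nM camptothecin, exposed to pin-transferred compounds, and grown at 37 °C for at least 48 hr. Viability was read as ATP luminescence.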
RORg inh = ROR gamma (mouse) transcription inhibition. 5.4% of 310,000 active. AID 2551. Drosophila S2 Gal4-RORgamma UAS-luciferase reporter, 20 h. Potency, µM (doses to about 53.6 µM), for inactives: top-dose activity change, negative = inhibition, actives largely listed as inhibitors; also: nearly all actives have a fitted effect of over 60% in size
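Stable Schneider cell line, Gal4 DNA-binding domain fused to ROR gamma, UAS-luciferase. Cmpd 1 hr RT → CuSO4 700 uM final → 20 hr RT → luciferase reagent 10 min → luminescence.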
DT40 TDP1 no CPT = qHTS for Inhibitors of human tyrosyl-DNA phosphodiesterase 1 (TDP1): qHTS in cells in absence of CPT; Potency, µM (highest dose often 46.2 µM), for the others: at the top dose activity change, negative = growth inhibition, most hits filed as inhibitors; DT40 Tdp1-/- hTDP1 cells, no CPT, ATP luminescence, 48 h; 15% of 420,000 active; AID 686978, 2013; also: nearly all actives have a fitted effect of over 55% in size
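Chicken DT40 Tdp1-/- cells complemented with human TDP1, screened without camptothecin (DMSO vehicle only), 400 cells/well. Compounds pin-transferred, cells incubated at 37 °C for at least 48 hr. Growth read as ATP-dependent luminescence (CellTiter-Glo, 30 min at RT).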
Gal4-VP16 FLuc = inhibits Gal4-VP16 luciferase reporter, ROR gamma counter-screen; AID 2546; Potency, µM (series often up to 53.6 µM), inactives show at the highest dose activity, negative = inhibition, actives largely listed as inhibitors; Drosophila S2 Gal4-VP16 UAS-luciferase, luminescence, 20 h; 3.5% of 310,000 active;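 also: Gal4-VP16 expression switched on by copper sulfate through the metallothionein promoter; nearly all actives have a fitted effect of over 50% in size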
* = called active by the depositor. Calls follow the shape of the dose curve; as a rule, active = well fitted curve in the direction sought with a large enough effect; inconclusive = small, poorly fitted or top-dose-only effect, or another doubt; inactive = no such curve, though single readings can be large; an effect the other way counts as inactive or inconclusive. % is scaled to controls: 0 for no effect and ±100 for the full control effect; potency is read from the fitted curve at half-maximal effect.

How did Cc1ccc(-c2nc(CSCC(=O)N3CCCC3)c(C)o2)cc1 do in these assays?
ALOX12 inh: -9.6%; ELG1 DNA repair: 25.0%; TDP1 cell CPT: -45.5%; RORg inh: -0.7%; DT40 TDP1 no CPT: -38.2%; Gal4-VP16 FLuc: 1.6%

How did CN(C)c1ccc(/C=C/c2cc[n+]([O-])c3ccccc23)cc1 do in these assays?
TDP1 cell CPT: -19.6%; DT40 TDP1 no CPT: -11.3%

How did CC(=O)c1ccc(NC(=O)CCc2ncc(-c3ccccc3Cl)o2)cc1 do in these assays?
ALOX12 inh: 8.6%

What do the screens show for `COc1cc(CNC(=O)c2cc3cccc(OC)c3oc2=O)ccc1OC(F)F`?
ALOX12 inh: -6.7%

What do the screens show for `FC(F)(F)c1cccc(Cc2noc(CN3CCCC(OCc4ccccn4)C3)n2)c1` (centres undefined)?
ALOX12 inh: inconclusive; ELG1 DNA repair: inconclusive; TDP1 cell CPT: 18.4µM*; RORg inh: 33.3%; DT40 TDP1 no CPT: 23.1µM*; Gal4-VP16 FLuc: 2.3%

What do the screens show for `O=C(N1CCN(S(=O)(=O)c2cccc(F)c2)CC1)N1CC2CC(C1)[C@H]1CCCC(=O)N1C2` (some centres undefined)?
ALOX12 inh: 67.5%

What do the screens show for `O=C(NCCc1ccccc1)c1ccccc1F`?
ALOX12 inh: 0.6%; ELG1 DNA repair: inconclusive; TDP1 cell CPT: 21.7%; RORg inh: inconclusive; DT40 TDP1 no CPT: -3.4%; Gal4-VP16 FLuc: inconclusive

Results for C/C(=N\NC(=O)CC#N)c1cc2ccccc2oc1=O ?
ALOX12 inh: 16.2%; ELG1 DNA repair: 10.5%; TDP1 cell CPT: -19.8%; RORg inh: 6.31µM*; DT40 TDP1 no CPT: -2.0%; Gal4-VP16 FLuc: 6.31µM*

Results for COc1cc(OC)c(C(=O)Nc2ccc3oc(C)nc3c2)cc1OC ?
ALOX12 inh: 24.7%

Results for COc1ccc(CN(C)C(=O)C2CSC3(C)CCC(=O)N23)cc1OC (centres undefined) ?
ALOX12 inh: 9.7%; ELG1 DNA repair: 13.2%; TDP1 cell CPT: -4.7%; DT40 TDP1 no CPT: -9.2%

What do the screens show for `c1cc(C2CCN(Cc3nc(-c4ccc5c(c4)OCO5)no3)CC2)ccn1`?
ALOX12 inh: -28.8%; ELG1 DNA repair: inconclusive; TDP1 cell CPT: 20.6µM*; RORg inh: -23.4%; DT40 TDP1 no CPT: 11.6µM*; Gal4-VP16 FLuc: inconclusive

How did CC(C)(C)c1ccc(C(=O)NC(=S)N2CCCCCC2)cc1 do in these assays?
ALOX12 inh: 409.3%; ELG1 DNA repair: 0.9%; TDP1 cell CPT: 18.4µM*; RORg inh: 0.282µM*; DT40 TDP1 no CPT: 13µM*; Gal4-VP16 FLuc: 0.501µM*

What do the screens show for `NS(=O)(=O)Cc1ccc(CNC(=O)COc2ccccc2)cc1`?
ALOX12 inh: 45.7%

How did Cc1ccc(C(=O)N[C@H](C(=O)OCc2nnc(-c3ccccc3)o2)C(C)C)cc1 do in these assays?
ALOX12 inh: 27.1%; ELG1 DNA repair: 18.4%; TDP1 cell CPT: -32.5%; RORg inh: inconclusive; DT40 TDP1 no CPT: -19.2%; Gal4-VP16 FLuc: 3.1%

How did COc1ccccc1-c1oc2ccccc2c1C#CC1(N)CCCCC1 do in these assays?
ALOX12 inh: inconclusive; ELG1 DNA repair: inconclusive; TDP1 cell CPT: 16.4µM*; DT40 TDP1 no CPT: 14.6µM*

What do the screens show for `CC(=O)Nc1ccc(-c2ccnc3c2CC(C(=O)NCc2cccc(Cl)c2)O3)cc1` (centres undefined)?
ALOX12 inh: 1.7%; TDP1 cell CPT: 3.66µM*; DT40 TDP1 no CPT: 2.31µM*

Bioassay records from PubChem.
